Screens deposited in PubChem BioAssay by National Center for Advancing Translational Sciences (NCATS).
Shown are actives, neighbours in structure and some others; about 11% of the full set was active somewhere.
FLuc inh – Firefly luciferase inhibition profiling of diverse chemical library using quantitative high-throughput screening; Potency, µM (titrated, usually from 115 µM), hits mostly inhibitors; Luciferin 4-monooxygenase (Photinus pyralis), P08659; 76,000 compounds, 2.5% hits; purified P. pyralis luciferase, luminescence, biochemical; also: nearly all actives have a fitted effect of over 65% in size
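Luminescence read by CCD imager after adding enzyme (10nM final) to wells holding compound, titrated in qHTS. Substrates 10uM each D-luciferin and ATP; buffer 50mM Tris acetate pH 7.5, 10mM Mg acetate, Tween-20, BSA.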
3T3 cytotox – Cytotoxic Profiling in NIH 3T3 Cell Line of Diverse Libraries Using Quantitative High-Throughput Screening; Potency, µM (top dose mostly 96.7 µM), usual class: inhibitors; 94,000 compounds, 4.3% hits; NIH 3T3 viability, CellTiter-Glo ATP luminescence, 48-72 h; also: nearly all actives have a fitted effect of over 55% in size
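First NIH 3T3 cells are plated at 400 cells/well; next compound is pinned in; then plates incubate 48 or 72 hr at 37 °C; finally CellTiter-Glo is added and luminescence read after 10 min.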
NPR1 antag – Natriuretic polypeptide receptor (hNpr1) antagonism - Primary qHTS; Potency, µM (doses to about 46.3 µM), hits mostly inhibitors; Atrial natriuretic peptide receptor 1 (Homo sapiens), P16066; 76,000 compounds, 1.6% hits; HEK293 hNpr1 GloSensor cGMP, ANP-stimulated luminescence; calls by dose curve; also: nearly all actives have a fitted effect of over 60% in size
Target sequence (P16066 whole entry, looked up): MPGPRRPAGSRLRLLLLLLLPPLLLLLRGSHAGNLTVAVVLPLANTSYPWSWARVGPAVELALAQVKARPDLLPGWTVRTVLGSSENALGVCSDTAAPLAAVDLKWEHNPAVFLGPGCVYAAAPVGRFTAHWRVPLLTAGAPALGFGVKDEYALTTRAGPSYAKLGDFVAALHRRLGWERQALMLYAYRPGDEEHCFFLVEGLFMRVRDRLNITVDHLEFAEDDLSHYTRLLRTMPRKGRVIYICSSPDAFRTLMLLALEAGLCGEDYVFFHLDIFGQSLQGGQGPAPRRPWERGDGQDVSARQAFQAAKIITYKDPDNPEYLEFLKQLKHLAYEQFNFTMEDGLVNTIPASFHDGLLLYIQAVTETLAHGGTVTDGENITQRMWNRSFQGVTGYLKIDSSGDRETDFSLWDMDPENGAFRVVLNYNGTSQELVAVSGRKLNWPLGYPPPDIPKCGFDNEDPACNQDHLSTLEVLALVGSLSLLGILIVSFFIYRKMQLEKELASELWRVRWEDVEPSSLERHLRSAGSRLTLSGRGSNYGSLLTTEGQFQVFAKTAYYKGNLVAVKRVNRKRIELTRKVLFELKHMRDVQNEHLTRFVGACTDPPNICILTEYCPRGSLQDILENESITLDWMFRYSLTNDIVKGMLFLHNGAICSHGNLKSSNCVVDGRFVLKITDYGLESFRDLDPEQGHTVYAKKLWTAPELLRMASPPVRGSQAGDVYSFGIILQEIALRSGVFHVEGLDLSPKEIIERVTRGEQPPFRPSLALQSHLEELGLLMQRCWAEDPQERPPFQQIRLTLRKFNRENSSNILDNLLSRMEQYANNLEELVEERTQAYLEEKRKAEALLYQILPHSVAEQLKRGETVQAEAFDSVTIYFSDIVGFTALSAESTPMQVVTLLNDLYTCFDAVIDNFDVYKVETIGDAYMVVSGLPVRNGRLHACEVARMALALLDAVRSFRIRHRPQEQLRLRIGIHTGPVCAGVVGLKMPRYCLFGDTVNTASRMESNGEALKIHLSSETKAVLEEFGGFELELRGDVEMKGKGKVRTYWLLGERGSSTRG
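Compound pre-incubated 30 min at room temperature on GloSensor-loaded HEK293 cells stably carrying hNpr1 and the pGS-40F cGMP biosensor. Stimulation uses hNppA at 0.1 nM final; luminescence is taken at baseline and 20 min post-agonist.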
HEK cytotox – Cytotoxic Profiling in HEK 293 Cell Line of Diverse Libraries Using Quantitative High-Throughput Screening; HEK 293 viability, ATP luminescence (CellTiter-Glo), 48-72 h; Potency, µM (top dose mostly 115 µM), usual class: inhibitors; 94,000 compounds, 6.6% hits; AID 1345083, 2018; also: nearly all actives have a fitted effect of over 60% in size
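Cytotoxicity was scored by loss of ATP-coupled luminescence (CellTiter-Glo) in HEK 293 cells. Compound treatment ran 48 or 72 hr at 37 degree Celsius, 5% CO2, 95% humidity.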
Numbers stand for hits; i = inactive; ? = inconclusive; nt = no result shown; ! = not confirmed by another sample. Unless noted, calls follow the shape of the dose curve; as a rule, active = well fitted curve in the direction sought with a large enough effect; inconclusive = small, poorly fitted or top-dose-only effect, or another doubt; inactive = no such curve, though single readings can be large; an effect the other way counts as inactive or inconclusive.

SMILES | FLuc inh | 3T3 cytotox | NPR1 antag | HEK cytotox
O=C1c2cc(N3CCOCC3)nc(-c3ccccc3)c2CN1Cc1ccccc1 | i | 32µM | ? | 50µM
CCc1ccccc1NC(=O)Nc1cccc(-c2ccc(N3CCOCC3)nn2)c1 | 1µM | ? | i | ?
CC(C)(C)c1nnc2ccc(C(=O)NCc3cccnc3)cn12 | nt | i | nt | i
COCCCn1c(=O)c(C(=O)N2CCN(C(=O)c3ccc(F)cc3)CC2)nc2cccnc21 | nt | i | nt | i
O=C(Nc1ccc([C@@H](O)[C@H]2COCC(=O)N2Cc2ccc(F)cc2)cc1)c1ccnc(Cl)c1 | i | ? | ? | ?
O=C(Cc1c[nH]c2ncc(-c3cccnc3)cc12)NC1CCC1 | i | 28µM | i | ?
O=C(c1ccccc1F)N1CCCC2(C1)C(=NC1CCCC1)NC(=O)N2c1cccnc1 (stereo not drawn) | nt | i | nt | i
COc1ccc(CN2CCNc3cnc(Nc4ccccc4)cc3C2)cc1 | i | ? | ? | 89µM
O=C(C1CC1)N1CC[C@H](c2nc3ccccc3s2)C1 | i | i | i | i
COc1ccccc1Nc1ccnc(N2CCC(C(=O)NC3CC3)CC2)n1 | nt | ? | nt | i
CCc1cc(=O)n(CC(=O)Nc2cccc(C(C)C)c2)c(N2CCOCC2)n1 | i | ? | ? | ?
NC1CCCN(Cc2cc(F)ccc2-n2cccn2)CC1 (stereo not drawn) | i | i | i | ?
CC(C)CCN1C(=O)CC[C@]2(C(=O)N3CCN(C(C)C)CC3)CCCC[C@@H]12 | i | i | i | i
Cc1c(-c2ccccc2)[nH]c2c(CNC(=O)CCn3cnnn3)cc(Cl)cc12 | ? | ? | i | ?
COc1cc(F)ccc1-c1ccc2c(n1)c(=O)ncn2CC1CC1 | i | ? | i | i
COc1ccc2[nH]c(C[C@@H]3C[C@@H](C(C)C)[C@H](CN(C)C)C=C3C)nc2n1 | i | 89.1µM | i | ?
Cc1nn2c(c1-c1ccccc1OCc1ccccc1)N(Cc1ccc(OCC(=O)O)cc1)CCC2 | i | 25µM | i | i
Cc1noc(C)c1-c1cnc2[nH]cc(CC(=O)NCc3cccnc3)c2c1 | i | 31.6µM | i | ?
CC1Oc2ccc(NC(=O)c3ccc([N+](=O)[O-])cc3)cc2CN(Cc2ccccc2F)C1=O (stereo not drawn) | i | ? | i | 32µM
c1ccc(-c2cc3c(cn2)CN(Cc2ccc4[nH]ccc4c2)CCN3)cc1 | 56µM | 25µM | i | 50µM
COc1ccccc1N1CCCc2ncc(C(=O)N3CCC[C@@H]3c3ccc(F)cc3)cc21 | i | 89µM | i | ?
COCCOC1CCN(S(=O)(=O)Cc2ccccc2)CC1 | i | i | i | i
O=C1Nc2ccccc2CN(Cc2ccc(C(F)(F)F)cc2)C12CCNCC2 | nt | 22µM | nt | 28µM
CCS(=O)(=O)c1ncc(CN(C)Cc2ccc3nonc3c2)n1CCc1ccccc1 | i | i | i | 22µM
CCN1c2cc(C(=O)Nc3ccc(F)c(C)c3)ccc2C(=O)N2CCCCCC21 (stereo not drawn) | i | ? | i | 40µM
SMILES | FLuc inh | 3T3 cytotox | NPR1 antag | HEK cytotox
COc1ccc(-c2cn3c(n2)CO[C@@H](CNC(=O)c2ccccc2OC)C3)cc1 | ? | i | i | 70.8µM
O=C(NCCOc1ccccc1)c1nc2c(o1)CCN(Cc1ccc3[nH]ccc3c1)CC2 | i | ? | ? | 70.8µM
O=C1C(N2CCN(S(=O)(=O)c3cc(F)cc(F)c3)CC2)CCN1Cc1ccccn1 (stereo not drawn) | i | i | i | i
CN1CCC(N2CC[C@H](c3nc4ccc(C(F)(F)F)cc4[nH]3)C2)CC1 | i | 89.1µM | i | ?
CNC(=O)c1cc(C2CC2)nc2c1c(C1CCCN1C(=O)NC(C)C)nn2C (stereo not drawn) | nt | i | nt | i
COCCn1cnc2ccc(-c3cccc(O)c3)nc2c1=O | i | 22µM | i | i
CN1C[C@@H](NC(=O)c2ccc(F)cc2)C[C@H]1c1nc(-c2ccccc2)no1 | ? | i | i | ?
O=C(Nc1cccnc1)c1nc2c(o1)CCN(Cc1ccc3[nH]ccc3c1)CC2 | 35.5µM | ? | i | 100µM
COC(=O)c1cccc(NC(=S)N[C@H]2CO[C@H]3[C@@H]2OC[C@@H]3n2cc(CC3CCCCC3)nn2)c1 | i | ? | ? | 40µM
COc1ccc(CCNC(=O)c2nc3sccn3c2-c2ccc(C)cc2)cc1 | nt | 22.4µM | nt | ?
CCn1c2c(c(=O)n1-c1ccccc1)CCN(Cc1cncc(OC)c1)C2 | i | 100µM | i | i
CC(C)c1nc2c(c(-c3ccc(Cl)cc3)n1)CCN(CC1CC1)CC2 | nt | i | nt | i
O=C(c1ccc2cc[nH]c2c1)N1CCCN(c2cc(-c3ccc(F)cc3)[nH]n2)CC1 | i | ? | ? | 40µM
CN(Cc1cccc(C(F)(F)F)c1)C(=O)c1ccccc1Cl | i | 89.1µM | i | 56.2µM
Cc1ccc(C(=O)N2CCC(CCC(=O)N3CCN(c4ccccn4)CC3)CC2)cc1 | 20µM | i | ? | ?
CC(C)CCNC(=O)c1cnc2n1CCN(Cc1ccc(C(C)C)cc1)CC2 | i | ? | ? | 56.2µM
CN1C(=O)C2(CCN(C(=O)c3cccc(Br)c3)C2)c2ccccc21 (stereo not drawn) | i | ? | i | 35.5µM
O=C(Cc1c[nH]c2ncc(-c3cccc(Cl)c3)cc12)NCc1cccnc1 | ? | ? | 35µM | 79µM
Nc1cccc(C(=O)NCC2CCN(Cc3cc(F)cc(F)c3)C2)c1 (stereo not drawn) | i | i | i | i
COc1ccc(-n2c(=O)[nH]c3cccnc32)cc1 | i | i | i | i
Cn1ncc2c(C(=O)NCCCl)cc(-c3ccccc3C(F)(F)F)nc21 | nt | i | nt | i
Cc1noc(C)c1CN1CCC2(CC1)COCCN2C(=O)OCc1ccccc1 | i | i | i | ?
Cc1cccc2c1nc1n2[C@@H](CNS(=O)(=O)c2ccc(F)cc2)COC1 | i | ? | ? | ?
CCC(C)NC(=O)c1ccc(-c2ccc(OC)nn2)cc1 (stereo not drawn) | nt | i | nt | ?
Cc1ccc(NC(=O)Cn2c(=O)n(-c3ccccc3)c(=O)c3c2cc(C)n3C)cc1 | i | 22.4µM | i | 39.8µM
COc1ccccc1Nc1ccnc(N2CCN(C(=O)NC3CCCC3)CC2)n1 | nt | 31.6µM | nt | 44.7µM
CN(C)c1ccc(CN2CCOC[C@H]2c2ncc(-c3ccc(F)cc3F)[nH]2)cc1 | i | ? | i | ?
COCc1nncn1C1CCN(S(=O)(=O)c2ccc(C)cc2C)CC1 | i | ? | i | i
COC(=O)NC1CCN(Cc2ccc(-c3ccsc3)cc2)C1 (stereo not drawn) | nt | ? | nt | 100µM
O=C(Nc1ccc(F)c(Cl)c1)c1cnc(-c2ccccc2)nc1-c1ccncc1 | i | 25µM | ? | 35µM
